Source: PubChem (several laboratories)
BoNT-F LC inh: inhibitors of Botulinum neurotoxin F light chain protease; Multiplex microsphere protease cleavage assay, flow cytometry; inhibition, % at 10 µM; 0.22% of 360,000 active; AID 588497; in the data active means inhibition above about 35%, passing the limit was not always enough; inconclusive means no clear call, values can overlap the other calls; further: plate controls were buffer without enzyme for full effect and enzyme alone for no effect
Anthrax LF inh2: anthrax lethal factor protease inhibition; multiplex microsphere protease cleavage assay, LF; inhibition, % at 10 µM; 0.12% of 360,000 active; further: plate controls were buffer without enzyme for full effect and enzyme alone for no effect
Target sequence (P15917 whole entry, looked up): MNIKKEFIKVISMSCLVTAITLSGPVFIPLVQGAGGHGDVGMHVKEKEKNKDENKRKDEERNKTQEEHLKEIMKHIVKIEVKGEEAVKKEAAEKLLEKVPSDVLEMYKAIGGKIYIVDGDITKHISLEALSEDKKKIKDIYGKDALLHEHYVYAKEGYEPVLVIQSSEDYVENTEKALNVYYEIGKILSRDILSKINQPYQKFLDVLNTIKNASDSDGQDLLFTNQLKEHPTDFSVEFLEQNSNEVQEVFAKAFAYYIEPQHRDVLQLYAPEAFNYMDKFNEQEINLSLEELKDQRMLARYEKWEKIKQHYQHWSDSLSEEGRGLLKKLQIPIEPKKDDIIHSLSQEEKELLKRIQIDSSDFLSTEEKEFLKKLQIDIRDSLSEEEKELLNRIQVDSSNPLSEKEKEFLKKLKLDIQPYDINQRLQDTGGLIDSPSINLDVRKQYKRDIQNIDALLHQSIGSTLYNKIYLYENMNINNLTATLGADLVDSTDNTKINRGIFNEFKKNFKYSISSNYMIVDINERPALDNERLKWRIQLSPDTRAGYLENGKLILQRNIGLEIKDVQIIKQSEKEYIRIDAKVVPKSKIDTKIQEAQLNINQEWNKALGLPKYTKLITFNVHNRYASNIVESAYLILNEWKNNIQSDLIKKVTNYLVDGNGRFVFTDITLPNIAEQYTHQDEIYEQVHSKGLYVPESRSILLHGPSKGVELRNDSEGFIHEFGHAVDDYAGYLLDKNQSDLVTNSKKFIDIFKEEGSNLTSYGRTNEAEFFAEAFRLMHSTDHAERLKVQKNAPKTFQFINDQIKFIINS
Autofluor counter: flagged as autofluorescent in microsphere protease counterscreen; compound autofluorescence counterscreen, microsphere flow cytometry; stronger effect = higher value; fluorescence intensity (concentration not given with the values); 3.1% of 360,000 active; AID 624483; in the data active means fluorescence intensity above about 16000; inconclusive means no clear call, values can overlap the other calls
SARS 3CLpro inh: SARS-CoV 3CLpro protease inhibition; recombinant SARS-CoV 3CLpro, quenched FRET peptide cleavage; inhibition, % at 6 µM; AID 1706; 0.14% of 290,000 active; in the data active means inhibition above about 12%
BoNT-A LC inh2: inhibitors of Botulinum neurotoxin A light chain protease; multiplex microsphere protease substrate cleavage, flow cytometry; inhibition, % at 10 µM; 0.17% of 360,000 active; AID 588499; further: plate controls were buffer without enzyme for full effect and enzyme alone for no effect
CCHF vOTU inh: CCHFV vOTU protease inhibition; Pep-AMC fluorescence; inhibition, % at 11.5 µM; 0.55% of 370,000 active; in the data active means inhibition above about 30%; further: 0% = vehicle wells with enzyme and 100% = no enzyme wells
Numbers without * were called inactive; u = inconclusive; x = no result shown. Sampled rows, rich in hits. Any-hit rate of the full collection: about 3.9%. Unless noted, no stated cut-off is given here; in the data, active means inhibition above about 30%; inconclusive means no clear call, values can overlap the other calls; inactive means below that.

SMILES | BoNT-F LC inh | Anthrax LF inh2 | Autofluor counter | SARS 3CLpro inh | BoNT-A LC inh2 | CCHF vOTU inh
O=C(Nc1ccccc1)NC1CS(=O)(=O)CC1O (centres undefined) | -2.1 | 0.8 | 22098* | -0.5 | -0.5 | -1.0
Cc1cc(C(=O)CSc2nc3ccc(Cl)cc3[nH]2)c(C)n1C | -3.7 | -9.2 | 23487* | 2.8 | -2.7 | 13.2
CCCC(=O)CN1C(=O)C2(OCCO2)c2ccccc21 | 0.7 | -2.8 | 22726* | -10.6 | -1.0 | -5.7
Cc1nc2ccccc2n1C1CC(=O)N(Cc2ccccc2)C1=O (centres undefined) | -3.5 | -2.9 | 23623* | 1.6 | -1.5 | -0.9
Cc1ccc(NC(=S)NC(NC(=O)c2ccccc2C)C(Cl)(Cl)Cl)c(C)c1 (centres undefined) | -4.7 | -7.9 | 4514 | 12.8* | -0.2 | 15.2
CCSc1ncnc2c1oc1ccccc12 | 10.0 | -14.8 | 16868* | -0.9 | 7.1 | -0.1
Cc1ccc(-c2cc(C(=O)NN=Cc3ccc(-c4ccccc4)cc3)[nH]n2)cc1 | x | x | x | x | x | -12.0
COc1ccc(C2C(C(C)=O)=C(O)C(=O)N2C)c(OC)c1 (centres undefined) | u | 6.6 | 3990 | -0.5 | -0.8 | 7.2
CN1CC[C@@H]2CN(S(=O)(=O)c3ccccc3)[C@H](c3ccccc3Br)C[C@@H]21 | x | x | x | x | x | -6.7
Cc1c(Cl)cccc1NC(=O)CC(Cc1ccccc1)C(=O)O (centres undefined) | 32.3 | -2.8 | 3577 | 1.0 | -2.0 | -5.6
CCCC/C=C1/[C@@H](c2ccc(Cl)cc2)N(Cc2ccc3c(c2)OCO3)C2=N[C@@H](c3ccccc3)CC(=O)N21 | x | x | x | x | x | 5.0
COc1ccc(OC)c(C(=O)COC(=O)c2ccccc2O)c1 | 1.8 | 0.1 | 22401* | 0.4 | 2.3 | -3.7
Fc1ccc(-c2cc(-c3nnc4sc(-c5ccco5)nn34)[nH]n2)cc1 | x | x | x | x | x | 3.8
COC(=O)C1=C(C)N(Cc2ccccc2C(F)(F)F)C(=NCC2CC2)NC1c1ccc(F)cc1 (centres undefined) | x | x | x | x | x | 2.2
CCN1CCC2(CC1)NC(CO)(CO)CO2 | 0.4 | -0.1 | 2750 | -0.4 | 0.1 | -13.6
CCCC(=O)n1nc(-c2cccnc2)nc1N | -4.8 | -2.1 | 23837* | -0.7 | u | 3.2
Cc1[nH]nc2c1C(c1cccc(C(F)(F)F)c1)NC2=O (centres undefined) | x | x | x | x | x | -2.4
Nc1c(C2=NCCO2)nnn1Cc1ccccc1 | -9.3 | -8.6 | 17624* | -7.7 | -3.3 | -8.7
CC(=O)Nc1ccc(OCC(O)CNC2CCCC2)cc1 (centres undefined) | -9.6 | -0.3 | 23804* | -5.7 | u | -9.1
COc1ccc(CCn2c(Br)nc3c2c(=O)[nH]c(=O)n3C)cc1 | -2.7 | 3.4 | 17013* | -0.6 | -3.4 | -4.6
Cc1c([N+](=O)[O-])c(C(=O)N2CCCC2)nn1C | -0.8 | -12.2 | 22515* | 4.2 | 1.1 | 5.3
C=CCn1c(SCc2c(F)cccc2Cl)nnc1-c1ccco1 | 0.3 | -2.5 | 16837* | 2.6 | -0.5 | 3.1
CCN(CC)CCOc1nc(C)nc2c1oc1ccccc12 | 11.3 | -6.6 | 4333 | -2.6 | -0.8 | -14.5
Cc1ccc(Oc2cccc3c2S(=O)(=O)N([C@H](C)c2ccccc2)C[C@@H](COCc2ccccc2)O3)cc1 | x | x | x | x | x | -0.5
COc1ccc(-c2csc(N(CCc3ccc(OC)c(OC)c3)C(=O)COc3ccccc3)n2)cc1 | -1.6 | -1.9 | 19913* | -2.9 | u | 16.9
SMILES | BoNT-F LC inh | Anthrax LF inh2 | Autofluor counter | SARS 3CLpro inh | BoNT-A LC inh2 | CCHF vOTU inh
CCOC(=O)Cc1csc(NC(=O)c2ccc(C)o2)n1 | -2.7 | 0.4 | 8273 | 2.7 | -0.5 | -2.2
Cc1ccc(N2C(N)=C(C#N)C(c3cccs3)C3=C2CC(C)(C)CC3=O)cc1 (centres undefined) | -1.2 | -1.8 | 23727* | -0.2 | u | 3.9
COc1ccc(C2C(C(=O)Nc3cc(OC)c(OC)c(OC)c3)CCC(=O)N2c2ccc(OC)cc2)cc1 (centres undefined) | x | x | x | x | x | -5.4
CCOC(=O)C(=CNc1cc(C)ccc1C)C(=O)OCC | -6.1 | -2.8 | 17727* | 4.0 | -2.7 | 2.0
Cn1ccnc1SCC(=O)Nc1cc(C(F)(F)F)ccc1N1CCOCC1 | 1.0 | -1.1 | 16282* | 4.5 | u | -8.9
CC(=O)c1cccc(NC(=O)CN(c2ccccc2)S(C)(=O)=O)c1 | -2.6 | 0.6 | 4559 | 2.8 | 0.8 | 0.4
CCc1c(C)sc(NC(=O)c2cc(-c3ccc(OC)c(OC)c3)on2)c1C#N | 0.0 | 2.1 | 9787 | 4.1 | 0.1 | -5.1
CCOC(=O)CSc1nnc(Cc2cc(=O)[nH]c(=O)[nH]2)n1-c1cccc(OC)c1 | -1.2 | -13.9 | 21403* | -2.2 | u | -2.2
COc1ccc(S[C@]2(C(=O)N3CCN(C(C)=O)CC3)CC(=O)N(C(=O)Nc3ccc(C)c(Cl)c3)[C@@H]2c2ccc(OC)cc2)cc1 | x | x | x | x | x | 8.7
COC(=O)c1ccccc1NC(=O)c1noc2c1CCCC2 | 0.7 | -2.2 | 19950* | 2.0 | 2.5 | 19.9
CCC(C)[C@H](NC(=O)[C@H](Cc1ccccc1)NC(=O)OC(C)(C)C)C(=O)NCc1ccccc1Br (some centres undefined) | x | x | x | x | x | 12.0
Clc1ccc(COn2c(-c3ccc(Cl)cc3)nc3ccccc32)cc1 | -7.2 | 0.1 | 21296* | 1.9 | u | -1.6
Cc1ccc(-c2cc(NC(=O)Cc3c[nH]c4ccccc34)ccc2N(C)c2cccnc2)cc1 | x | x | x | x | x | 2.0
O=C(COc1ccc(F)cc1)Nc1nnc(-c2ccncc2)s1 | -8.4 | -4.5 | 18059* | 1.4 | -3.2 | -5.6
N#Cc1cc2c(nc1SCC(=O)Nc1cc(Cl)cc(Cl)c1)C1CCN2CC1 | 5.2 | -6.0 | 20731* | -1.7 | 3.9 | -8.9
NNC(=O)CN1C(c2ccc(Cl)cc2)=Nc2ccc(Br)cc2C1c1ccccc1 (centres undefined) | -5.7 | -6.9 | 3987 | 8.3 | -1.6 | 0.6
O=C(CCl)Nc1ccc(Oc2cnc3ccccc3n2)cc1 | 4.6 | 0.1 | 21837* | 2.3 | 2.6 | -1.4
CCOc1ccc(N(C(C)C(=O)N2CCCCCC2)S(C)(=O)=O)cc1 (centres undefined) | -0.5 | -1.2 | 3882 | 3.1 | -0.8 | -1.8
CCC(C(=O)N1CCN(S(C)(=O)=O)CC1)c1ccccc1 (centres undefined) | -3.5 | 1.2 | 20841* | -1.5 | -2.4 | 19.0
C[C@H](N)c1nnc(SCc2ccc(Cl)cc2Cl)o1 | -9.5 | -4.1 | 25593* | 6.4 | -4.6 | 15.8
C[N+]1(C)[C@H]2CC[C@H]1CC(OC(=O)C(O)c1ccccc1)C2 (some centres undefined) | x | x | x | x | x | -6.7
Cc1nc(CC(=O)N2CCN(c3cccc(C)c3C)CC2)cs1 | -5.7 | 2.4 | 20386* | -0.6 | -1.4 | -2.3
CCCCN1C(=S)NC[C@@H]1Cc1ccccc1 | 2.6 | -3.8 | 3939 | -2.6 | -1.0 | 14.4
Cc1cc(C)c2nc3sc(C(=O)N4CCOCC4)c(N)c3cc2c1 | 2.0 | 1.2 | 5284 | 5.0 | 3.4 | -4.7
COCCSc1nnc(NC(=O)C2CCCCC2)s1 | -2.2 | -1.5 | 17088* | 9.5 | -1.2 | -2.0
SMILES | BoNT-F LC inh | Anthrax LF inh2 | Autofluor counter | SARS 3CLpro inh | BoNT-A LC inh2 | CCHF vOTU inh
COCCCNC(=O)c1ccc(Cn2c(=O)c3ccccc3n(Cc3ccc(C(C)C)cc3)c2=O)cc1 | x | x | x | x | x | 9.4
C#CC(CC)(CC)NC(=O)/C=C/C(=O)O | u | 32.1* | u | 6.9 | 1.2 | -7.8
O=[N+]([O-])c1cccc(/C=C/c2nc(C=Nc3ccc4ccccc4c3)c(O)o2)c1 | 2.5 | 1.6 | 17170* | -3.0 | -2.3 | -5.2
CCCCNS(=O)(=O)/C=C/c1cc2c(cc1CNC(=O)OC(C)(C)C)OCO2 | x | x | x | x | x | 3.4
Nn1c(SCC(=O)N2c3ccccc3Sc3ccc(Cl)cc32)nnc1-c1cc(-c2ccc(F)cc2)n[nH]1 | x | x | x | x | x | 16.3
C(=N\n1cnnc1)/c1ccc(OCc2ccccc2)cc1 | 5.5 | 0.1 | 9724 | 4.0 | 1.2 | -10.6
